{"source": "paper PMC8384837", "about": "“Expanding the binding specificity for RNA recognition by a PUF domain”", "experiment_in_all_cases": "yeast three-hybrid, YBZ-1, SC-Leu-His + 0.5 mM 3-AT, 4 days", "settings_in_all_cases": "tags: N-Gal4 AD-HA kept; label: inside an RPR1-promoter hybrid RNA with tandem MS2 sites; ssRNA", "key": {"PUM1 PUF domain R5-RTR": {"target": "PUM1 PUF domain R5-RTR (Homo sapiens, UniProt Q14671 828-1176, C1007R;R1008T;Q1011R)", "procedure,_shortened": "(§1)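 The interaction score is the log change in how often each variant appears, from input to selection. Frequencies came from PCR-amplified, Illumina-sequenced repeat regions of Pumilio-1 PUF domain libraries grown in strain YBZ-1 (LexA–MS2 coat fusion, HIS3 reporter) alongside matching RNA elements. Input plates were SC-Leu and selection plates were SC-Leu-His + 0.5 mM 3-AT, each for four days, and the log2 calculation used a pseudocount of 1 where a variant was absent.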"}, "PUM1 PUF domain R5-RGQ": {"target": "PUM1 PUF domain R5-RGQ (Homo sapiens, UniProt Q14671 828-1176, C1007R;R1008G)", "procedure,_shortened": "as §1"}, "PUM1 PUF domain R8-RYE": {"target": "PUM1 PUF domain R8-RYE (Homo sapiens, UniProt Q14671 828-1176, N1122R;Q1126E)", "procedure,_shortened": "as §1"}, "PUM1 PUF domain R8-HFV": {"target": "PUM1 PUF domain R8-HFV (Homo sapiens, UniProt Q14671 828-1176, N1122H;Y1123F;Q1126V)", "procedure,_shortened": "as §1"}, "PUM1 PUF domain R8-RWT": {"target": "PUM1 PUF domain R8-RWT (Homo sapiens, UniProt Q14671 828-1176, N1122R;Y1123W;Q1126T)", "procedure,_shortened": "as §1"}, "PUM1 PUF domain R6-VWK": {"target": "T1, PUM1 PUF domain R6-VWK (Homo sapiens, UniProt Q14671 828-1176, N1043V;Y1044W;Q1047K)", "T1 sequence": "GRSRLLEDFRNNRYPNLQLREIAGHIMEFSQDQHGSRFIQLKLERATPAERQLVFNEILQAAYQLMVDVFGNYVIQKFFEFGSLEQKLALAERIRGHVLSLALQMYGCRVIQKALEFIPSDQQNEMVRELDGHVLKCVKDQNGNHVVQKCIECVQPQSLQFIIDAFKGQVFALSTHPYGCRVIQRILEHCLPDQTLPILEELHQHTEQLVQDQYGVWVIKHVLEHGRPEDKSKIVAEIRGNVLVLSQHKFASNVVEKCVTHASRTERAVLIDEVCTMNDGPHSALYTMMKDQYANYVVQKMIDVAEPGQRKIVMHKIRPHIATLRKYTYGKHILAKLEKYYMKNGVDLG", "procedure,_shortened": "as §1"}, "PUM1 PUF domain R1-KGV": {"target": "PUM1 PUF domain R1-KGV (Homo sapiens, UniProt Q14671 828-1176, S863K;R864G;Q867V)", "procedure,_shortened": "as §1"}, "PUM1 PUF domain R1-KME": {"target": "PUM1 PUF domain R1-KME (Homo sapiens, UniProt Q14671 828-1176, S863K;R864M;Q867E)", "procedure,_shortened": "as §1"}, "PUM1 PUF domain R3-RSS": {"target": "PUM1 PUF domain R3-RSS (Homo sapiens, UniProt Q14671 828-1176, C935R;R936S;Q939S)", "procedure,_shortened": "as §1"}, "PUM1 PUF domain R3-RTH": {"target": "PUM1 PUF domain R3-RTH (Homo sapiens, UniProt Q14671 828-1176, C935R;R936T;Q939H)", "procedure,_shortened": "as §1"}, "PUM1 PUF domain R7-ATR": {"target": "PUM1 PUF domain R7-ATR (Homo sapiens, UniProt Q14671 828-1176, S1079A;N1080T;E1083R)", "procedure,_shortened": "as §1"}, "PUM1 PUF domain R7-RRK": {"target": "PUM1 PUF domain R7-RRK (Homo sapiens, UniProt Q14671 828-1176, S1079R;N1080R;E1083K)", "procedure,_shortened": "as §1"}, "PUM1 PUF domain R2-MWR": {"target": "PUM1 PUF domain R2-MWR (Homo sapiens, UniProt Q14671 828-1176, N899M;Y900W;Q903R)", "procedure,_shortened": "as §1"}, "PUM1 PUF domain R2-DWQ": {"target": "PUM1 PUF domain R2-DWQ (Homo sapiens, UniProt Q14671 828-1176, N899D;Y900W)", "procedure,_shortened": "as §1"}, "PUM1 PUF domain R2-LFV": {"target": "PUM1 PUF domain R2-LFV (Homo sapiens, UniProt Q14671 828-1176, N899L;Y900F;Q903V)", "procedure,_shortened": "as §1"}, "PUM1 PUF domain R4-FHR": {"target": "PUM1 PUF domain R4-FHR (Homo sapiens, UniProt Q14671 828-1176, N971F;Q975R)", "procedure,_shortened": "as §1"}}, "data": [{"sequence": "GGCUAGAACUAGUGGAUCCCCCGGCGCCCGGCGGCUCGAGCCCGGGUAAGUGUCAAUAGUCUGCAUGCCGCCGGGCGCCAUGCCUGCAGGUCGACUCUAGAAAACAUG", "values": [{"measurement": "binding signal", "setting": "PUM1 PUF domain R5-RTR", "result": "3.19 log2 enrichment (interaction score)"}, {"measurement": "binding signal", "setting": "PUM1 PUF domain R5-RGQ", "result": "2.62 log2 enrichment (interaction score)"}]}, {"sequence": "GGCUAGAACUAGUGGAUCCCCCGGCGCCCGGCGGCUCGAGCCCGGGUAAGUGUUAAUAGUCUGCAUGCCGCCGGGCGCCAUGCCUGCAGGUCGACUCUAGAAAACAUG", "values": [{"measurement": "binding signal", "setting": "PUM1 PUF domain R5-RTR", "result": "2.56 log2 enrichment (interaction score)"}, {"measurement": "binding signal", "setting": "PUM1 PUF domain R5-RGQ", "result": "4.2 log2 enrichment (interaction score)"}]}, {"sequence": "GGCUAGAACUAGUGGAUCCCCCGGCGCCCGGCGGCUCGAGCCCGGGUAAGCGUAAAUAGUCUGCAUGCCGCCGGGCGCCAUGCCUGCAGGUCGACUCUAGAAAACAUG", "values": [{"measurement": "binding signal", "setting": "PUM1 PUF domain R8-RYE", "result": "3.48 log2 enrichment (interaction score)"}, {"measurement": "binding signal", "setting": "PUM1 PUF domain R8-HFV", "result": "3.91 log2 enrichment (interaction score)"}, {"measurement": "binding signal", "setting": "PUM1 PUF domain R8-RWT", "result": "5.51 log2 enrichment (interaction score)"}]}, {"sequence": "GGCUAGAACUAGUGGAUCCCCCGGCGCCCGGCGGCUCGAGCCCGGGUAAGUGUAAAUAGUCUGCAUGCCGCCGGGCGCCAUGCCUGCAGGUCGACUCUAGAAAACAUG", "values": [{"measurement": "binding signal", "setting": "PUM1 PUF domain R8-HFV", "result": "2.65 log2 enrichment (interaction score)"}, {"measurement": "binding signal", "setting": "PUM1 PUF domain R8-RWT", "result": "4.9 log2 enrichment (interaction score)"}, {"measurement": "binding signal", "setting": "PUM1 PUF domain R6-VWK", "result": "5.58 log2 enrichment (interaction score)"}]}, {"sequence": "GGCUAGAACUAGUGGAUCCCCCGGCGCCCGGCGGCUCGAGCCCGGGUAAGUGUAAAUUGUCUGCAUGCCGCCGGGCGCCAUGCCUGCAGGUCGACUCUAGAAAACAUG", "values": [{"measurement": "binding signal", "setting": "PUM1 PUF domain R1-KGV", "result": "3.66 log2 enrichment (interaction score)"}]}, {"sequence": "GGCUAGAACUAGUGGAUCCCCCGGCGCCCGGCGGCUCGAGCCCGGGUAAGUGUAAAUCGUCUGCAUGCCGCCGGGCGCCAUGCCUGCAGGUCGACUCUAGAAAACAUG", "values": [{"measurement": "binding signal", "setting": "PUM1 PUF domain R1-KGV", "result": "4.16 log2 enrichment (interaction score)"}, {"measurement": "binding signal", "setting": "PUM1 PUF domain R1-KME", "result": "4.22 log2 enrichment (interaction score)"}]}, {"sequence": "GGCUAGAACUAGUGGAUCCCCCGGCGCCCGGCGGCUCGAGCCCGGGUAAGUGUAAGUAGUCUGCAUGCCGCCGGGCGCCAUGCCUGCAGGUCGACUCUAGAAAACAUG", "values": [{"measurement": "binding signal", "setting": "PUM1 PUF domain R3-RSS", "result": "0.48 log2 enrichment (interaction score)"}]}, {"sequence": "GGCUAGAACUAGUGGAUCCCCCGGCGCCCGGCGGCUCGAGCCCGGGUAAGUGUAAUUAGUCUGCAUGCCGCCGGGCGCCAUGCCUGCAGGUCGACUCUAGAAAACAUG", "values": [{"measurement": "binding signal", "setting": "PUM1 PUF domain R3-RSS", "result": "3.63 log2 enrichment (interaction score)"}, {"measurement": "binding signal", "setting": "PUM1 PUF domain R3-RTH", "result": "3.6 log2 enrichment (interaction score)"}]}, {"sequence": "GGCUAGAACUAGUGGAUCCCCCGGCGCCCGGCGGCUCGAGCCCGGGUAAGUUUAAAUAGUCUGCAUGCCGCCGGGCGCCAUGCCUGCAGGUCGACUCUAGAAAACAUG", "values": [{"measurement": "binding signal", "setting": "PUM1 PUF domain R7-ATR", "result": "3.43 log2 enrichment (interaction score)"}, {"measurement": "binding signal", "setting": "PUM1 PUF domain R7-RRK", "result": "4.3 log2 enrichment (interaction score)"}]}, {"sequence": "GGCUAGAACUAGUGGAUCCCCCGGCGCCCGGCGGCUCGAGCCCGGGUAAGUGUAAACAGUCUGCAUGCCGCCGGGCGCCAUGCCUGCAGGUCGACUCUAGAAAACAUG", "values": [{"measurement": "binding signal", "setting": "PUM1 PUF domain R2-MWR", "result": "5.06 log2 enrichment (interaction score)"}, {"measurement": "binding signal", "setting": "PUM1 PUF domain R2-DWQ", "result": "4.49 log2 enrichment (interaction score)"}]}, {"sequence": "GGCUAGAACUAGUGGAUCCCCCGGCGCCCGGCGGCUCGAGCCCGGGUAAGUCUAAAUAGUCUGCAUGCCGCCGGGCGCCAUGCCUGCAGGUCGACUCUAGAAAACAUG", "values": [{"measurement": "binding signal", "setting": "PUM1 PUF domain R7-RRK", "result": "1.72 log2 enrichment (interaction score)"}]}, {"sequence": "GGCUAGAACUAGUGGAUCCCCCGGCGCCCGGCGGCUCGAGCCCGGGUAAGUGUAAAAAGUCUGCAUGCCGCCGGGCGCCAUGCCUGCAGGUCGACUCUAGAAAACAUG", "values": [{"measurement": "binding signal", "setting": "PUM1 PUF domain R2-DWQ", "result": "7.04 log2 enrichment (interaction score)"}, {"measurement": "binding signal", "setting": "PUM1 PUF domain R2-LFV", "result": "4.38 log2 enrichment (interaction score)"}]}, {"sequence": "GGCUAGAACUAGUGGAUCCCCCGGCGCCCGGCGGCUCGAGCCCGGGUAAGUGUAUAUAGUCUGCAUGCCGCCGGGCGCCAUGCCUGCAGGUCGACUCUAGAAAACAUG", "values": [{"measurement": "binding signal", "setting": "PUM1 PUF domain R4-FHR", "result": "3.37 log2 enrichment (interaction score)"}]}, {"sequence": "GGCUAGAACUAGUGGAUCCCCCGGCGCCCGGCGGCUCGAGCCCGGGUAAGUGAAAAUAGUCUGCAUGCCGCCGGGCGCCAUGCCUGCAGGUCGACUCUAGAAAACAUG", "values": [{"measurement": "binding signal", "setting": "PUM1 PUF domain R6-VWK", "result": "7.03 log2 enrichment (interaction score)"}]}]}
